# From ChEMBL document CHEMBL2218924, “A broad activity screen in support of a chemogenomic map for kinase signalling research and drug discovery” (Biochem J, 2013)
# Legend:
# [1] = molecular target: T1, Ephrin type-A receptor 3 (Homo sapiens) (UniProt P29320); details: at 10 µM
# T1 sequence (whole entry): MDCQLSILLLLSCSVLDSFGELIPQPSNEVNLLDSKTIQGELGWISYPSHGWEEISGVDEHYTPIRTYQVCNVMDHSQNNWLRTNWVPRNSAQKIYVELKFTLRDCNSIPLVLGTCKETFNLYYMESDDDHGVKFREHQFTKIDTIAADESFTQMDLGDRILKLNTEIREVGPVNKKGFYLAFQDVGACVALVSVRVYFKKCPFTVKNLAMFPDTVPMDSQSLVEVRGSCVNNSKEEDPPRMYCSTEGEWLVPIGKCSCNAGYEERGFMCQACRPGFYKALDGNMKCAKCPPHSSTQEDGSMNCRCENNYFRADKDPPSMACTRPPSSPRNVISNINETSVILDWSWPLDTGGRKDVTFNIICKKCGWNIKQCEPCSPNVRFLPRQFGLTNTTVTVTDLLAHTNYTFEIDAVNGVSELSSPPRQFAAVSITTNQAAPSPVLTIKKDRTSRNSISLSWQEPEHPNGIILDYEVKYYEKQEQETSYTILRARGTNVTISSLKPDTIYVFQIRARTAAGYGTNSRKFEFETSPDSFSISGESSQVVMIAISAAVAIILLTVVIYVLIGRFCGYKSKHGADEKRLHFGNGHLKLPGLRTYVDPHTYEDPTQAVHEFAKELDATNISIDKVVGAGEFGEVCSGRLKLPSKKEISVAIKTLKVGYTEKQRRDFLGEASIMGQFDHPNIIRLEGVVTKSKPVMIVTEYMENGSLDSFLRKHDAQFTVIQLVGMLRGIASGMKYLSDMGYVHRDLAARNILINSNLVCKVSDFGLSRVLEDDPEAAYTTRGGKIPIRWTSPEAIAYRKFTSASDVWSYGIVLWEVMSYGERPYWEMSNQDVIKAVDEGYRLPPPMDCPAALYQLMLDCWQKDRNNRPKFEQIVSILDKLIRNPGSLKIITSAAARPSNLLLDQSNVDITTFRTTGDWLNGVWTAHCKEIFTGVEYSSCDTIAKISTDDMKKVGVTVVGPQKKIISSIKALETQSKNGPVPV
# [2] = molecular target: Ephrin type-A receptor 5 (Homo sapiens) (UniProt P54756); details: at 1 µM
# [3] = molecular target: Ephrin type-A receptor 7 (Homo sapiens) (UniProt Q15375); details: at 1 µM
# [4] = molecular target: Ephrin type-A receptor 7 (Homo sapiens) (UniProt Q15375); details: at 10 µM
# [5] = molecular target: T2, Ephrin type-A receptor 8 (Homo sapiens) (UniProt P29322); details: at 1 µM
# T2 sequence (whole entry): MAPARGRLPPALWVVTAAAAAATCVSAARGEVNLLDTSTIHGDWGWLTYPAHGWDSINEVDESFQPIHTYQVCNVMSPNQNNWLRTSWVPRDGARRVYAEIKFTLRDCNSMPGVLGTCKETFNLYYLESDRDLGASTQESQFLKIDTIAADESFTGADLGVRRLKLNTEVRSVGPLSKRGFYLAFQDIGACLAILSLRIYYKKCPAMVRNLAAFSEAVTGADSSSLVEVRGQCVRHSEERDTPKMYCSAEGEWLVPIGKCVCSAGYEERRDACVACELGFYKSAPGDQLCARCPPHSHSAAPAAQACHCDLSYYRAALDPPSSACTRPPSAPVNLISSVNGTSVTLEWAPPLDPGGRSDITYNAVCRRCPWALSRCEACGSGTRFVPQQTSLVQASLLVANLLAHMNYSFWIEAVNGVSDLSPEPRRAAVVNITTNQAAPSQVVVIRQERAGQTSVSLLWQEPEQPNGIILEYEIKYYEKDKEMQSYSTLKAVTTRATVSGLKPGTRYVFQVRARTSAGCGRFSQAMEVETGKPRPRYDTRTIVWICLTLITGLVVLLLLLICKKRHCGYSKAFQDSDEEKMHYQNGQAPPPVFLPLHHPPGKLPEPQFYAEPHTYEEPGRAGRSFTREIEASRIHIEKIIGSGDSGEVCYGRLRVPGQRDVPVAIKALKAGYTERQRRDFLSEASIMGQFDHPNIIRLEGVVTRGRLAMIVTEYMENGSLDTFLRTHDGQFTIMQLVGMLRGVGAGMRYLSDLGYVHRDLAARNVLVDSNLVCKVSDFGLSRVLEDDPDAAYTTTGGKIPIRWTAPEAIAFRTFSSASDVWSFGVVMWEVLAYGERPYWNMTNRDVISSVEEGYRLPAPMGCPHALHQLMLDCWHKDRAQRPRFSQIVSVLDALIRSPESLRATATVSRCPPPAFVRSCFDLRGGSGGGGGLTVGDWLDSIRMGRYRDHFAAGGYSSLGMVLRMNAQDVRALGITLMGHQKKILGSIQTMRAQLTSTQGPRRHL
# [6] = molecular target: T2, Ephrin type-A receptor 8 (Homo sapiens); details: at 10 µM
# [7] = molecular target: T3, Ephrin type-B receptor 4 (Homo sapiens) (UniProt P54760); details: at 1 µM
# T3 sequence (whole entry): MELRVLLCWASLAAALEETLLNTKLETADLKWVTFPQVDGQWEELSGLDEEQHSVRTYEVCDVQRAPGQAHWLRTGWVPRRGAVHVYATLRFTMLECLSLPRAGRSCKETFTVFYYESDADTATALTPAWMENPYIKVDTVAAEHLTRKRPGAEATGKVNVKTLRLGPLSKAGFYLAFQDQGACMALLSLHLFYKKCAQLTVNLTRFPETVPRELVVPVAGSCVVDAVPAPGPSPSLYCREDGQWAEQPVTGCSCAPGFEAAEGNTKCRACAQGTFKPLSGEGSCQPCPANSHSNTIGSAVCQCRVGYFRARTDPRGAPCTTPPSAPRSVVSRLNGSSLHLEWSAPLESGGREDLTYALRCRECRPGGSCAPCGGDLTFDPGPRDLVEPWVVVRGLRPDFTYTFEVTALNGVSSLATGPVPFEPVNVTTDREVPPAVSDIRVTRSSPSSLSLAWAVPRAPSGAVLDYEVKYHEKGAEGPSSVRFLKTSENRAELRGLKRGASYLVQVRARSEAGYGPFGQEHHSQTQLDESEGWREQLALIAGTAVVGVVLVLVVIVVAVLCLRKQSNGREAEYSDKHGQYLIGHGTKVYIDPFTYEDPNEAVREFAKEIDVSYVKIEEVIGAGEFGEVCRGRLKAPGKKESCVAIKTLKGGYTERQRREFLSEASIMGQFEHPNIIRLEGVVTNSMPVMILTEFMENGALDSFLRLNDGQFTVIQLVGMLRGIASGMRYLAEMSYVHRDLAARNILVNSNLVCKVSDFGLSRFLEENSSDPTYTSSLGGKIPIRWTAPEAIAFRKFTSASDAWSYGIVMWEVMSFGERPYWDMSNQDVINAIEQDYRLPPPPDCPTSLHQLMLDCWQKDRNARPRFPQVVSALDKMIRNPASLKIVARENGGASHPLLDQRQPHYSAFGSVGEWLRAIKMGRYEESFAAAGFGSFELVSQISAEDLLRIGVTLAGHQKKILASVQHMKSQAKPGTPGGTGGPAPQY
# [8] = molecular target: T3, Ephrin type-B receptor 4 (Homo sapiens); details: at 10 µM
# [9] = molecular target: Focal adhesion kinase 1 (Homo sapiens) (UniProt Q05397); details: at 1 µM
# Focal adhesion kinase 1 (Homo sapiens), sequence (Q05397 2-1052 limits assumed): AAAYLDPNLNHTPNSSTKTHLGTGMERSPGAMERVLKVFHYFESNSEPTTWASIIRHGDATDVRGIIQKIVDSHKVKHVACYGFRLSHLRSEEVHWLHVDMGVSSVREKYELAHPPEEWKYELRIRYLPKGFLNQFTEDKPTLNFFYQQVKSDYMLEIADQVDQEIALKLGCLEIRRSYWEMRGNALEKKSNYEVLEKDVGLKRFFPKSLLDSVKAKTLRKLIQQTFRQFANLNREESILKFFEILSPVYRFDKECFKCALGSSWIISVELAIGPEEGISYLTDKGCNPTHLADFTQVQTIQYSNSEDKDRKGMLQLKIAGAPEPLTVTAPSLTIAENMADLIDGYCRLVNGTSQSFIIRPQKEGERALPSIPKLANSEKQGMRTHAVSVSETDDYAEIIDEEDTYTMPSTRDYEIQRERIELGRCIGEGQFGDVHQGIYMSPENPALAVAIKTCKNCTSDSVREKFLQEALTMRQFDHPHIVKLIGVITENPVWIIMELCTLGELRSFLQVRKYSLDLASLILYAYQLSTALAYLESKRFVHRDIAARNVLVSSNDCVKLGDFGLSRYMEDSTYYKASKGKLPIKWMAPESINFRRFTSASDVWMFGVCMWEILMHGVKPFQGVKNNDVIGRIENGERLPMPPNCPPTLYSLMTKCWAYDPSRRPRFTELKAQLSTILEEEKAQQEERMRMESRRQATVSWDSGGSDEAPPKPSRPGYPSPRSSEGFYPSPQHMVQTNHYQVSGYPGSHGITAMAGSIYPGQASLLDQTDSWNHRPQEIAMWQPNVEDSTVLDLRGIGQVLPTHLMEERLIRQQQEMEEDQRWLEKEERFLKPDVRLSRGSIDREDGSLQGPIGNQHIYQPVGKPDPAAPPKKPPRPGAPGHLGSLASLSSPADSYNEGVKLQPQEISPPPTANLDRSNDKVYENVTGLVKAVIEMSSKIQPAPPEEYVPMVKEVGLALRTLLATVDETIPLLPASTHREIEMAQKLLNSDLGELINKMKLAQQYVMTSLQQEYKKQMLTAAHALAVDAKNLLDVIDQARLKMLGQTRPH
# Ephrin type-A receptor 7 (Homo sapiens), sequence (Q15375 28-998 limits assumed): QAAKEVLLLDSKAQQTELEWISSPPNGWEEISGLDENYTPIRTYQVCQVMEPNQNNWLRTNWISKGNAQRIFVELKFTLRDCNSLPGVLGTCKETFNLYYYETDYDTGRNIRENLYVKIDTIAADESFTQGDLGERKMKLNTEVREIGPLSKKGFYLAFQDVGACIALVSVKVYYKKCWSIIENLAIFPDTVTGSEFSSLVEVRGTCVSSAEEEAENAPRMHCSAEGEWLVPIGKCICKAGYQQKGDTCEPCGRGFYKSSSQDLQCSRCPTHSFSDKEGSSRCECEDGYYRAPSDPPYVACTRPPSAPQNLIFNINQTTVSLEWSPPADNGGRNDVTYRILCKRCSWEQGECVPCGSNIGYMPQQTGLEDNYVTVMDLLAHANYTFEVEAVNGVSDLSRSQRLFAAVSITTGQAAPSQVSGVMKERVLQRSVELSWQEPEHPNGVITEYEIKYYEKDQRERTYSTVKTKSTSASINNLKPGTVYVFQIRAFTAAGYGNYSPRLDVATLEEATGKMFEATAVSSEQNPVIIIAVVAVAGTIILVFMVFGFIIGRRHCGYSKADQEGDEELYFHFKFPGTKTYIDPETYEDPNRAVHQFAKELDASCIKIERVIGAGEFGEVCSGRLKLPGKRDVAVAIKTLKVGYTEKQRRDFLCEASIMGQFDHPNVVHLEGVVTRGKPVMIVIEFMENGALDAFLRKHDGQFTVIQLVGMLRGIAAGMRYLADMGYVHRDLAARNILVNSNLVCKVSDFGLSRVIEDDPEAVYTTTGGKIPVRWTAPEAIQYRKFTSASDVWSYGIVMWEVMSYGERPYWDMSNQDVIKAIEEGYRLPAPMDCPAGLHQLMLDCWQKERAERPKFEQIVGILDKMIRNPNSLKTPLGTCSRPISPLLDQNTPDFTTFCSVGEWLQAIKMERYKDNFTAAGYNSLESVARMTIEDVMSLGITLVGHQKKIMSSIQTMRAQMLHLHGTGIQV
# Ephrin type-A receptor 5 (Homo sapiens), sequence (P54756 whole entry): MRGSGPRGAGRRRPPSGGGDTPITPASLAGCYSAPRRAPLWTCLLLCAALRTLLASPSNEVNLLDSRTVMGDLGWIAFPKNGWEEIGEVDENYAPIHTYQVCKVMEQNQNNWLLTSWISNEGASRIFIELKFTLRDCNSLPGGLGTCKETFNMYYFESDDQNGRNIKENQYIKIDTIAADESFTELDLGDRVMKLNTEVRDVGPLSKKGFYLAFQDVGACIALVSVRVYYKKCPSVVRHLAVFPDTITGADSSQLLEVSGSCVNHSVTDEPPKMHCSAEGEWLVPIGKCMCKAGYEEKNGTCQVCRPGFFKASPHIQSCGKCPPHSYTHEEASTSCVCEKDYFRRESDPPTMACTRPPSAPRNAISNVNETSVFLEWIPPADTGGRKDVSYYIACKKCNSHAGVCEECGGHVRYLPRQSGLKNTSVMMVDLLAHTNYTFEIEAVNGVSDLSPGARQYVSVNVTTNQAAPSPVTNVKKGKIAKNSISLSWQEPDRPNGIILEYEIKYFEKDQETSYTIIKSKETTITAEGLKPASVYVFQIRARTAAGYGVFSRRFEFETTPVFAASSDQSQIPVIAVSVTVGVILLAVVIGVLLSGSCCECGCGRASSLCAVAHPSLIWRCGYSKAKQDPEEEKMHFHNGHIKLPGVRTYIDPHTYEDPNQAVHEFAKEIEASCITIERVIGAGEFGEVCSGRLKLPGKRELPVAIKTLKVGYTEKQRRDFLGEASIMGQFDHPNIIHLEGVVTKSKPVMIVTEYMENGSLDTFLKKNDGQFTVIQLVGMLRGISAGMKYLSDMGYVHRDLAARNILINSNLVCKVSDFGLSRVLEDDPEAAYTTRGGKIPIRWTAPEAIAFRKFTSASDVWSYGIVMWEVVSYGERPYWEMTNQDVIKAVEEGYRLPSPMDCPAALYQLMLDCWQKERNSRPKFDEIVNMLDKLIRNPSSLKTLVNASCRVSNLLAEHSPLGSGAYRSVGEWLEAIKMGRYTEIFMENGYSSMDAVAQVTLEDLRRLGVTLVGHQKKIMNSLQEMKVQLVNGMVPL
compound,measurement,setting,value
COc1ccc(-c2cnc3c(-c4ccsc4)cnn3c2)cc1,residual activity,[1],87%
same,residual activity,[2],95%
same,residual activity,[3],95%
same,residual activity,[4],95%
same,residual activity,[5],98%
same,residual activity,[6],99%
same,residual activity,[7],123%
same,residual activity,[8],122%
same,residual activity,[9],141%
